Most compounds without a hit are left out; they make up all but 11% or so of the library.
JMJD2A Tudor inh – inhibitors of human JMJD2A Tudor domain | O75164 | AlphaScreen JMJD2A-Tudor / H3K4me3 peptide binding | Potency, µM (titrated, usually from 114 µM), inactives show at the highest dose activity change, negative = inhibition, actives largely listed as inhibitors | hit rate 4.4% among 390,000 | AID 504339; note: % is set by controls: 0 for no effect and ±100 for the full control effect; nearly all actives have a fitted effect of over 50% in size
VDR inhibitor – inhibitors of human vitamin D receptor; P11473; VDR-SRC2-3 peptide fluorescence polarization, 2 h; Potency, µM, for inactives: max response, negative = inhibition, actives largely listed as inhibitors; hit rate 0.93% among 400,000; note: % is set by controls: 0 for no effect and ±100 for the full control effect
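Signal is fluorescence polarization, reporting how far test compounds block the interaction of VDR with the SRC2-3 coregulator peptide after a 2 h room-temperature incubation.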
PLK1 PBD block – inhibitors of human PLK1 polo-box domain binding | P53350 | Plk1 PBD binding of FITC phosphopeptide, fluorescence polarization | Potency, µM, for the others: max response, negative = inhibition, most hits filed as inhibitors | hit rate 2.8% among 360,000 | AID 720504; note: series mostly up to about 57 µM; % is set by controls: 0 for no effect and ±100 for the full control effect; nearly all actives have a fitted effect of over 65% in size
BAZ2B inh – blocks human BAZ2B | Potency, µM (highest dose often 114 µM), for inactives: at the highest dose activity change, negative = inhibition, usual class: inhibitors | hit rate 4.4% among 360,000 | AlphaScreen BAZ2B-H3K14Ac peptide displacement | Q9UIF8 | AID 504333; note: % is set by controls: 0 for no effect and ±100 for the full control effect; nearly all actives have a fitted effect of over 60% in size
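AlphaScreen luminescence quantifies BAZ2B engagement of H3K14Ac peptide; the protein and biotinylated peptide are both at 50 nM final, buffer PBS pH 7.4 with 0.01% Tween-20, all steps at room temperature.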
G9a inh – blocks human histone lysine methyltransferase G9a; G9a H3K9 monomethylation, AlphaScreen, 2 h; AID 504332; Q96KQ7; hit rate 8.8% among 350,000; Potency, µM (top dose mostly 102 µM), inactives show at the top dose activity, negative = inhibition, actives largely listed as inhibitors; note: % is set by controls: 0 for no effect and ±100 for the full control effect; nearly all actives have a fitted effect of over 75% in size
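AlphaScreen read-out: biotin-H3K9 peptide (500 nM) methylation by 20 nM enzyme with 20 uM SAM, 2 h at room temperature after 15 min compound preincubation; anti-monomethyl H3K9 antibody plus donor/acceptor beads, 10 min dark.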
HP1b chromo inh – inhibitors of HP1-beta chromodomain binding to methylated histone tails | P83916 | AlphaScreen HP1-beta / biotin-H3K9me3 peptide binding | Potency, µM (titrated, usually from 114 µM), inactives show at the highest dose activity change, negative = inhibition, actives largely listed as inhibitors | hit rate 0.56% among 390,000 | AID 540317; note: nearly all actives have a fitted effect of over 70% in size
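HP1-beta protein (50 nM final) preincubated 30 min at room temperature with biotinylated H3(1-18)K9me3 peptide (50 nM) in PBS pH 7.4, 0.01% Tween-20, then compound added for 30 min. AlphaScreen streptavidin donor/nickel chelate acceptor beads (10 ug/mL final), 30 min dark, luminescence read.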
* marks the source's active call; other numbers are inactive results; ? = inconclusive; . = not tested or not shown; [ ] = another dose, or the depositor's remark. Calls come from the whole dose curve; as a rule, active = well fitted curve in the direction sought with a large enough effect; inconclusive = small, poorly fitted or top-dose-only effect, or another doubt; inactive = no such curve, though single readings can be large; an effect the other way counts as inactive or inconclusive. Potency is the fitted concentration of half-maximal effect.

SMILES	JMJD2A Tudor inh	VDR inhibitor	PLK1 PBD block	BAZ2B inh	G9a inh	HP1b chromo inh
CC(=O)Nc1nonc1NC(=O)CSC1=NCCS1	-30%	1%	-11%	10%	56µM*	50%
COc1ccccc1OCC(=O)N/N=C/c1cccc2cccnc12	56µM*	1%	4%	35µM*	.	29%
Cc1c(O)ccc2c(CC(=O)N[C@@H](Cc3c[nH]c4ccccc34)C(=O)O)cc(=O)oc12	-10%	13%	0%	0%	-10%	30%
Cc1cccc(Nc2ccccc2)c1	9%	11%	-7%	3%	-9%[12.7 µM]	59%
CC1(C)CC(CCNC(=O)CCl)(c2ccccc2)CCO1 (stereo not drawn)	-8%	-1%	-10%	0%	19%[12.7 µM]	25%
CCCCCCNC(=O)O[C@H]1Cn2c(=O)ccc(=O)n2[C@@H]2CN(S(=O)(=O)c3ccc(C)cc3)C[C@]12O	.	.	-22%	.	.	.
N#C/C(=C\c1ccncc1)c1nc2ccccc2c(=O)[nH]1	-8%	-11%	-3%	?	25µM*	37%
Cc1ccc(S(=O)(=O)N2CCCC(C)C2)cc1 (stereo not drawn)	24%	-14%	-1%	4%	69%	58%
CC1CC(C)(C)NC(=S)N1CCC(=O)NCc1ccc(F)cc1 (stereo not drawn)	-7%	1%	1%	-3%	40µM*	20%
CCc1ccc(N=C2NC(=O)/C(=C/c3ccc(OCC(=O)O)cc3)S2)cc1	?	-28%	-29%	50µM*	50µM*	4%
COc1ccc(-c2nn(-c3ccccc3)cc2/C=C2/SC(=S)N(CCC(=O)O)C2=O)cc1	20µM*	?	21µM*	18µM*	40µM*	35µM*
Cc1ccc(-c2c(=O)n(O)c3ccccc3[n+]2[O-])cc1	?	-14%	-14%	-20%	50µM*	-10%
CCn1c(Oc2ccccc2)nc2c1c(=O)n(C)c(=O)n2C	-12%[57.1 µM]	?	27µM*	12%	-1%[0.501 µM]	-9%
O=C(O)c1cccc(-c2ccc(/C=C3/SC(=Nc4ccccc4)N(Cc4cccnc4)C3=O)o2)c1	45µM*	-13%	24µM*	50µM*	32µM*	?
O=C(Cc1ccccc1)NCC(=O)N1CCc2ccccc2C1	-10%	7%	-14%	8%	-11%	21%
COc1ccc(N2CCN(Cc3cc4c(cc3O)CCC4)CC2)cc1	16µM*	12%	1%	32µM*	?	-53%
Fc1cccc(-c2cncc(N3CCN(CCN4CCCC4)CC3)n2)c1	.	.	1%	.	.	.
Cc1ccc(C)c(CN2C(=O)c3ccccc3Sc3ccc(C(=O)NCc4ccco4)cc32)c1	-22%	-13%	.	-9%	-5%[59 µM]	20%
Cc1cccc2sc(NS(=O)(=O)c3ccccc3)nc12	-6%	-13%	-5%	-5%	.	50%
COc1ccc(OC)c(S(=O)(=O)Nc2c(NC3CCCCC3)c3ccccc3oc2=O)c1	-23%	15%	6%	?	9%	44%
CC(=O)Nc1ccc(C23CC4CC(CC(C4)C2)C3)cc1	-23%	-2%	-2%	-1%	?	3%
Cc1cc2c(=O)n(C)c(SCC(=O)Nc3cccc(O)c3)nc2s1	-20%	-14%	?	3%	?	-3%
COc1cccc(NC(=O)c2cc(-c3ccco3)nc3ccccc23)c1	?	23%	-37%	.	.	-21%
Cc1ccc2[nH]c(C)c(CCNC(=O)c3c(N)no[n+]3[O-])c2c1	50µM*	-16%	0%	?	?	71µM*
Cc1c(Br)c(=O)oc2c(Br)c(O)c(O)cc12	45µM*	-9%	0%	?	28µM*	-11%
COc1cccc(C2/C(=C(\O)c3ccc4c(c3)OCCO4)C(=O)C(=O)N2CCN(C)C)c1 (stereo not drawn)	1%[11.4 µM]	-2%	-9%	-31%	?	54%
CCOc1cc(C(N)=O)cc(Cl)c1OCC	?	-19%	21µM*	-18%	14%[12.7 µM]	18%

Compound activity: PubChem BioAssay, National Center for Advancing Translational Sciences (NCATS)
